# Screening data as filed in PubChem.
# Only some compounds are listed: those with a hit (about 2.5% of all), similar ones and a draw of the others.
# WRN helicase inh: WRN helicase (human) inhibition; Q14191; WRN helicase unwinding, fluorescent forked duplex, kinetic; Potency, µM (top dose mostly 114 µM), for the others: at the highest dose activity change, negative = inhibition, hits mostly inhibitors; 0.46% of 360,000 active; AID 651768; also: % is scaled to controls: 0 for no effect and ±100 for the full control effect; nearly all actives have a fitted effect of over 55% in size
#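 Primary qHTS, 1536-well format. 20 nM WRN + compound, 15 min RT; start with 100 nM forked fluorophore/quencher duplex, 2 mM ATP (final); kinetic read ex 525/em 598 nm.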
# POLH inh: DNA polymerase eta (human) inhibition; Potency, µM (highest dose often 114 µM), without a hit: at the top dose activity change, negative = inhibition, hits mostly inhibitors; 1.2% of 390,000 active; Q9Y253; recombinant Pol eta, fluorescent DNA replication assay; also: % is scaled to controls: 0 for no effect and ±100 for the full control effect
#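 Pol eta (10 nM) was preincubated with compounds for 15 min at room temperature, after which fluorescent replication substrate (50 nM final) was added to start the reaction. Fluorescence was read kinetically at 0 and 10 min.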
# POLK inh: blocks human DNA polymerase kappa activity; Q9UBT6; purified Pol kappa, fluorescent DNA synthesis assay, 10 min; Potency, µM (top dose mostly 107 µM), for the others: top-dose activity, negative = inhibition, most hits filed as inhibitors; 0.53% of 400,000 active; AID 588579; also: % is scaled to controls: 0 for no effect and ±100 for the full control effect
#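 Kinetic fluorescence readout at 0 and 10 min followed reaction start with substrate at 50 nM final. Beforehand, enzyme (10 nM Pol kappa) stood 15 min with compound at room temperature; buffer-only wells were negative controls.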
# Pol beta inh: inhibitors of human DNA polymerase beta; Potency, µM (series often up to 114 µM), without a hit: at the highest dose activity change, negative = inhibition, actives largely listed as inhibitors; AID 485314; 1.3% of 340,000 active; Pol beta primer extension/strand displacement, fluorescence kinetic; P06746; also: % is scaled to controls: 0 for no effect and ±100 for the full control effect
#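 Homogeneous kinetic assay of primer extension and strand displacement by 10 nM Pol beta, preincubated 15 min at room temperature with compound before 50 nM substrate (final) was added. Read at 0 and 10 min; four-parameter Hill fit.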
# POLI inh: blocks human DNA polymerase iota activity; 1% of 390,000 active; Q9UNA4; Pol iota fluorescent replication assay, 10 min; AID 588590; Potency, µM (series often up to 115 µM), inactives show top-dose activity, negative = inhibition, usual class: inhibitors
# Target sequence (Q9UNA4 whole entry, looked up): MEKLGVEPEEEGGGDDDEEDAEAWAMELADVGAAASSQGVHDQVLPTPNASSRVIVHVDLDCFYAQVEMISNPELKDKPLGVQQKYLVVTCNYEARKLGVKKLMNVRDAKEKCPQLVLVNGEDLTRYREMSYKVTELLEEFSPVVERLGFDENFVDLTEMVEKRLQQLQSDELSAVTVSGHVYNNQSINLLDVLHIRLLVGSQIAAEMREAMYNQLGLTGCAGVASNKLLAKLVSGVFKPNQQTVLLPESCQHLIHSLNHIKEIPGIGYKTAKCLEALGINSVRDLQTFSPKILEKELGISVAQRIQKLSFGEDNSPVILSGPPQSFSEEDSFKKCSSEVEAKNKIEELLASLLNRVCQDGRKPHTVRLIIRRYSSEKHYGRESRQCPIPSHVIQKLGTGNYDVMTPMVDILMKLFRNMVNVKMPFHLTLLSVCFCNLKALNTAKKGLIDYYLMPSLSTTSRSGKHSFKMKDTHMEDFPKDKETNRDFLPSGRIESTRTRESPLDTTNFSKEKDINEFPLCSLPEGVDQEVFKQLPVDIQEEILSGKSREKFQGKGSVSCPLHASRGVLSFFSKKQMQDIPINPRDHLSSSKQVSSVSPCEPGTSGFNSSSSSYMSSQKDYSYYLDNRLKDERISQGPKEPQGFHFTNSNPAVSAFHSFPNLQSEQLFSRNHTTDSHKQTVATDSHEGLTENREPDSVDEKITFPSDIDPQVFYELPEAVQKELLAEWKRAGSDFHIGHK
#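 Fluorescent replication assay read twice, at 0 min and 10 min after adding 50 nM (final) substrate. Enzyme (10 nM) and compounds were first incubated 15 min at room temperature; enzyme-free buffer wells were negative controls.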
# L3MBTL1 inh: inhibitors of human L3MBTL1; Potency, µM (top dose mostly 57.1 µM), for inactives: at the top dose activity, negative = inhibition, actives largely listed as inhibitors; AlphaScreen L3MBTL1–H3K9me1 peptide binding; 0.66% of 230,000 active; also: % is scaled to controls: 0 for no effect and ±100 for the full control effect; nearly all actives have a fitted effect of over 60% in size
#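 AlphaScreen assay: L3MBTL1 (50 nM final) was preincubated 30 min at room temperature with biotinylated H3(1-15)K9me1 peptide (75 nM final), then 30 min with library compounds; streptavidin donor and nickel chelate acceptor beads (10 ug/mL final) added, 30 min dark.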
# * = called active by the depositor; ? = inconclusive; . = no result given; ! = not confirmed by another sample; [ ] = another dose, or the depositor's remark. Calls follow the shape of the dose curve; as a rule, active = well fitted curve in the direction sought with a large enough effect; inconclusive = small, poorly fitted or top-dose-only effect, or another doubt; inactive = no such curve, though single readings can be large; an effect the other way counts as inactive or inconclusive. Potency is read from the fitted curve at half-maximal effect.
SMILES,WRN helicase inh,POLH inh,POLK inh,Pol beta inh,POLI inh,L3MBTL1 inh
O=C(COc1ccc(-n2cnnn2)cc1)Nc1cccc(Cl)c1Cl,-15%,-6%,-32%,50µM*,?,.
CCOC(=O)C(=Nc1ccc(Cl)cc1)NO,-4%,0%,-6%,6%,11%,2%
CN1C(=O)NC(c2ccc(O)cc2)C2=C1CN(c1ccccc1)C2=O (stereo not drawn),3%,23%,-3%,-2%,6%,.
COc1ccc(N(CCCN2C(=O)c3cccc4cccc(c34)C2=O)C(=O)c2ccncc2)cc1,7%,-5%,-4%,1%,12%,-4%
COC(=O)c1sc(NC(=S)NNC(=O)c2c(Br)c(C)nn2C)c(C(=O)OC)c1C,-18%,50µM*,-35%,22µM*,?,.
CCn1cc(/C=N/NC(=O)COc2cccc3cccnc23)c2ccccc21,?,?,-2%,13µM*,?,7%
O=C(CNC(=O)c1cccc(F)c1)OCCOc1cccc(Cl)c1,0%,-17%,-8%,.,14%,7%
Cc1coc2cc3oc(=O)c(CC(=O)N(C)CC(=O)O)c(C)c3cc12,6%,-18%,6%,12%,7%,.
CC1=Nc2ccccc2/C1=C\c1nc(-c2ccccc2)oc1O,-3%,-8%,-1%,-13%,?,.
COc1cc(/C=N/Nc2ccccc2)ccc1OC(=O)c1cccs1,-6%[57.1 µM],-10%,-5%,3%,3%,20%
CCOc1ccc(NC(=O)CSc2oc(-c3cccs3)nc2S(=O)(=O)c2ccc(Cl)cc2)cc1,.,-24%,-17%,13%,6%,.
Cc1csc2nc3cc(C(N)=O)ccc3c(=O)n12,1%,-13%,12%,1%,18%,.
CCOC(=O)C1=C(SCC)c2cc3c(n2C1=O)CCCC3,-15%,?,-18%,-17%,?,25µM*
CN(Cc1ccco1)Cc1ccc(O)c2ncccc12,.,-7%,-2%,.,-10%,11µM*!
O=C(O)C1Cc2ccccc2CN1S(=O)(=O)c1ccc2ccccc2c1 (stereo not drawn),-2%[11.6 µM],5.6µM*,-23%,-25%,?,.
Cc1cc(S(=O)(=O)C(CNC(=O)COc2ccc(Cl)cc2)c2cccs2)ccc1F (stereo not drawn),.,-9%,-15%[60.1 µM],4%,8%,.
COc1ccc(/C=C/c2ccc3ccccc3[n+]2C)cc1OC,-20%,-2%,?,28µM*,-87%,.
Cc1cc(OCC(=O)OCC(=O)N2CCc3ccccc32)ccc1Cl,-4%,-17%,-6%,.,4%,14%
O=C(CSc1nc(=O)n2cc(Cl)ccc2n1)NCCc1ccccc1,-25%,25µM*,-36%,.,?,-4%
COc1ccc(NC(=O)c2noc3c2CCCC3)cc1Cl,.,-5%,-3%,18%,-12%,.
c1ccc(-c2nc(-c3ccco3)n3ccccc23)cc1,-24%,?,-8%,35µM*,-6%,-28%
O=S(=O)(Nc1cc2nc3ccccc3nc2n1Cc1ccccc1)c1ccc(Cl)cc1,?,79µM*,-34%,?,10µM*,4µM*
Cc1nn2c(=O)cc(COC(=O)c3cccc(NC(=O)CCc4ccccc4)c3)nc2s1,.,9%,-9%[60.1 µM],8%,?,.
Cc1cc2c(C)nc(N/N=C/c3ccc(F)cc3)nc2o1,-7%,-19%,-7%,?,-18%,-8%
Cc1nc2c(C(=O)NCCc3ccc(Cl)cc3)c[nH]n2c(=O)c1Cc1ccccc1F,.,?,-13%,?,71µM*,.
SMILES,WRN helicase inh,POLH inh,POLK inh,Pol beta inh,POLI inh,L3MBTL1 inh
O=C1/C(=C/c2ccc(O)c(O)c2)Oc2ccccc21,.,.,13µM*,.,.,.
Cc1ccc(S(=O)(=O)Oc2cccc(/C=N/n3cnnc3)c2)cc1,0%,-11%,7%,2%,1%,-5%
CC1(C(=O)O)CCC(C(=O)NC2CCCCC2)C1(C)C (stereo not drawn),-11%,-7%,-8%,89µM*,29%,.
Cc1ccc(-c2cc(C(=O)NC3=NCCS3)c3cc(Br)ccc3n2)o1,.,.,.,79µM*,.,32µM*
COCCN(C(=O)c1cc(-c2ccco2)nc2ccccc12)c1c(N)n(Cc2ccccc2)c(=O)[nH]c1=O,?,22µM*,?,.,18µM*,?
O=C1C=CC(=O)N1,1%,-3%,1%,.,-19%,-1%
S=C(Nc1ccc2nsnc2c1)N1CCCCC1,-16%,-9%,-10%,2%,3.5µM*,-1%
N#Cc1ccccc1Cn1c(=O)n(CCCC(=O)NCc2ccccc2Cl)c(=O)c2ccccc21,.,-10%,-60%,1%,89µM*,.
CCOC(=O)C1=C(C)N=c2s/c(=C/c3ccccc3)c(=O)n2C1c1ccc(OC)c(OC)c1 (stereo not drawn),15%,-14%,-4%,28%,14%,4%
CC(=O)Nc1cc(NC(C)=O)cc(C(=O)N2CCCC3CCCCC32)c1 (stereo not drawn),?,22µM*,79µM*,?,14µM*,.
c1ccc(Oc2cccc(OCCCn3cncn3)c2)cc1,-3%,6%,-14%,39%,10%,.
Cc1ccc(C(=O)N/N=C2\CCc3ccccc32)c(C)c1,8%,-1%,-3%,0.16µM*,22%,-8%
CCCOc1cccc(-c2cc(-c3n[nH]c(=S)n3CC)c3ccccc3n2)c1,-20%,-17%,-18%,18%,-2%[58.9 µM],-5%
COc1cc(CNc2ccc(O)cc2)cc(Br)c1OCc1ccccc1F,?,-17%,-36%,-29%,28µM*,?
Cc1ccc(C(=O)NCCn2c(N)c(C#N)c3nc4ccccc4nc32)cc1,-29%,-12%,-13%,?,12%,3%
O=c1cc(O)c2sc(Nc3ccc(F)c(Cl)c3)nc2[nH]1,?,-12%,-2%,56µM*,43%,.
CC1(C)CC(=Cc2ccccc2[N+](=O)[O-])C(=O)c2ccccc21,-8%,-4%,.,.,.,.
CCN(CC(=O)Nc1ccc2c(c1)OCCO2)CC(=O)Nc1ccccc1C(F)(F)F,?,-12%,-10%,.,15%,-7%
COC(=O)[C@@H]1[C@H]2C[C@H]3c4[nH]c5ccccc5c4CCN3C[C@H]2CC[C@@H]1O,.,.,-1%[19.4 µM],.,.,.
O=C1NC(=O)C(=Cc2ccccc2[N+](=O)[O-])S1,13%,89µM*,-5%,.,?,.
O=C(Nc1ccc(Cl)cc1)c1cccs1,-9%,?,-6%,3%,1%,.
CC1(C)Cc2nc3sc4c(SCC(=O)NCc5ccco5)ncnc4c3cc2CO1,-24%,22µM*,-10%,?,-16%,.
